Laboratory results published in PubChem BioAssay (Tox21).
Records with an inconclusive call do not appear. A call without a number means that no potency is given here. Calls of active or inactive are those of the source. Unless noted, the call rests on the fitted dose curve; in most records, active means well fitted curve in the direction sought with a large enough effect in the repeat runs; inconclusive means weak or mixed curves; inactive means no such curve, though single readings can be large; an effect the other way counts as inactive or inconclusive.

Assay: qHTS assay for small molecule activators of the heat shock response signaling pathway - cell viability counter screen (AID 743209); further: nearly all actives have a fitted effect of over 50% in size
Conditions: HSE-bla HeLa viability, CellTiter-Glo luminescence, 5 h; series mostly up to 62.6 µM
Procedure, shortened: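 First, HSE-bla HeLa cells were seeded at 1500 cells/well and kept overnight at 37 C. Next, compounds were pinned in and incubated 5 h. After the FRET substrate step, CellTiter-Glo was added and luminescence read 30 min later.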
In the case of Cc1ccc(OC(=O)CC(C)C)cc1, the Potency is reported as “inactive”.
In the case of CCO/C=C1\N=C(c2ccccc2)OC1=O, the Potency is reported as “inactive”.
For CC1(C)S[C@@H]2[C@H](NC(=O)Cc3ccccc3)C(=O)N2[C@H]1C(=O)O (tested in a mixture with another compound), the Potency was “inactive”.
For CC(CC(=O)Cl)CC(C)(C)C (stereo not given), the Potency was “inactive”.
For Cc1ccc(S(=O)(=O)NC(=O)NN2CC3CCCC3C2)cc1 (stereo not given), the Potency was “inactive”.
For CCCC(=O)CC, the Potency was “inactive”.
For O=Cc1ccc(C(=O)O)cc1, the Potency was “inactive”.
With c1cc2ccc3ccc4ccc5cccc6c(c1)c2c3c4c56 the activity change, negative = cytotoxicity was 1.58% [at 2.7 µM] (inactive).
For C=C(C)C(=O)OCCCC, the Potency was “inactive”.
For CCCCN1C(=O)c2ccccc2C1=O, the Potency was “inactive”.
For C[C@@H]1CC[C@@]2(OC1)O[C@H]1C[C@H]3[C@@H]4CC[C@H]5C[C@@H](O)CC[C@]5(C)[C@H]4CC(=O)[C@]3(C)[C@H]1[C@@H]2C, the activity change, negative = cytotoxicity was 11.4% [at 5.95 µM] (inactive).
With CCOCCOCCOC(C)=O the Potency was “inactive”.
In the case of CC(O)CCCCn1c(=O)c2c(ncn2C)n(C)c1=O (stereo not given), the Potency is reported as “inactive”.
In the case of CCOC(=O)CC, the Potency is reported as “inactive”.
In the case of C=COCCCCO, the Potency is reported as “inactive”.
In the case of CC/C=C\CCCCCCCCCCOC(C)=O, the Potency is reported as “inactive”.
With CCCCCCCCS(=O)(=O)O the Potency was “inactive”.
For CN1C(CCl)Nc2cc(Cl)c(S(N)(=O)=O)cc2S1(=O)=O (stereo not given), the Potency was “inactive”.
With CC(=O)SCC(CC(=O)c1ccc(C)cc1)C(=O)O (stereo not given) the Potency was “inactive”.
For CN(C)c1ccncc1, the Potency was “inactive”.
For O=S(=O)(O)CC(O)CCl (stereo not given), the Potency was “inactive”.
For N[C@H]1C(O)O[C@H](CO)[C@@H](O)[C@@H]1O (stereo not given in full), the Potency was “inactive”.
In the case of C=CCN1CCc2nc(N)sc2CC1, the Potency is reported as “inactive”.
With Cc1ccc(O)c([N+](=O)[O-])c1 the Potency was “inactive”.
In the case of OCCC(F)(F)C(F)(F)C(F)(F)C(F)(F)C(F)(F)C(F)(F)F, the Potency is reported as “inactive”.
For CNCCc1ccccn1, the Potency was “inactive”.
For Cc1ccccc1OCC(=O)O, the Potency was “inactive”.
In the case of CCOc1ccccc1OCCN[C@H](C)Cc1ccc(OC)c(S(N)(=O)=O)c1, the Potency is reported as “inactive”.
In the case of CC1(C)CC(N)CC(C)(C)N1, the Potency is reported as “inactive”.

Assay: qHTS assay for small molecule activators of the heat shock response signaling pathway (AID 743210; active means well fitted activation curve with a large enough effect in the signal ratio in the repeat runs, with a control signal flat, not every such curve was filed as active; the % refers to the signal ratio;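 further: HeLa cells with beta-lactamase reporter driven by heat shock elements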)
Conditions: HeLa HSE-bla reporter, beta-lactamase ratio, 5 h; series mostly up to 62.6 µM
Procedure, shortened: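 Reporter gene assay: HeLa cells stably bearing an HSE-bla construct, compound treatment 5 h at 37 C, LiveBLAzer substrate 2.5 h at RT, fluorescence intensity.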
For Cc1ccc(OC(=O)CC(C)C)cc1, the outcome was “inactive”.
With CCO/C=C1\N=C(c2ccccc2)OC1=O the outcome was “inactive”.
In the case of CCCCCCCCCCCCCCCCN(C)C, the activation is reported as -0.814% [at 5.95 µM] (inactive).
For CC[C@@]1(c2ccccc2)NC(=O)N(C)C1=O, the outcome was “inactive”.
For O=C(O)P(=O)(O)O, the outcome was “inactive”.
For CC1(C)S[C@@H]2[C@H](NC(=O)Cc3ccccc3)C(=O)N2[C@H]1C(=O)O (tested in a mixture with another compound), the outcome was “inactive”.
For Cc1ccc(S(=O)(=O)NC(=O)NN2CC3CCCC3C2)cc1 (stereo not given), the outcome was “inactive”.
With Cc1ccc2cccnc2c1 the outcome was “inactive”.
For CN(C)CCCN(C)C, the activation was -0.827% [at 5.95 µM] (inactive).
In the case of O=Cc1ccc(C(=O)O)cc1, the outcome is reported as “inactive”.
For CC1(C)C(=O)C(C)(C)C1=O, the outcome was “inactive”.
For C=C(C)C(=O)OCCCC, the outcome was “inactive”.
In the case of CCCCN1C(=O)c2ccccc2C1=O, the outcome is reported as “inactive”.
For C[C@@H]1CC[C@@]2(OC1)O[C@H]1C[C@H]3[C@@H]4CC[C@H]5C[C@@H](O)CC[C@]5(C)[C@H]4CC(=O)[C@]3(C)[C@H]1[C@@H]2C, the activation was 0.0014% [at 5.95 µM] (inactive).
With CCOCCOCCOC(C)=O the outcome was “inactive”.
For CC(O)CCCCn1c(=O)c2c(ncn2C)n(C)c1=O (stereo not given), the outcome was “inactive”.
With CCOC(=O)CC the outcome was “inactive”.
In the case of C=COCCCCO, the outcome is reported as “inactive”.
In the case of CC/C=C\CCCCCCCCCCOC(C)=O, the outcome is reported as “inactive”.
For CCCCCCCCS(=O)(=O)O, the outcome was “inactive”.
With CN1C(CCl)Nc2cc(Cl)c(S(N)(=O)=O)cc2S1(=O)=O (stereo not given) the outcome was “inactive”.
In the case of CC(=O)SCC(CC(=O)c1ccc(C)cc1)C(=O)O (stereo not given), the outcome is reported as “inactive”.
For CN(C)c1ccncc1, the outcome was “inactive”.
In the case of O=S(=O)(O)CC(O)CCl (stereo not given), the outcome is reported as “inactive”.
In the case of N[C@H]1C(O)O[C@H](CO)[C@@H](O)[C@@H]1O (stereo not given in full), the outcome is reported as “inactive”.
For C=CCN1CCc2nc(N)sc2CC1, the outcome was “inactive”.
For Cc1ccc(O)c([N+](=O)[O-])c1, the outcome was “inactive”.
In the case of OCCC(F)(F)C(F)(F)C(F)(F)C(F)(F)C(F)(F)C(F)(F)F, the outcome is reported as “inactive”.
With CN(C)c1cc(NC(=O)CNC(C)(C)C)c(O)c2c1C[C@H]1C[C@H]3[C@H](N(C)C)C(=O)C(C(N)=O)=C(O)[C@@]3(O)C(=O)C1=C2O the outcome was “inactive”.
In the case of CNCCc1ccccn1, the outcome is reported as “inactive”.
With Cc1ccccc1OCC(=O)O the outcome was “inactive”.
With CCOc1ccccc1OCCN[C@H](C)Cc1ccc(OC)c(S(N)(=O)=O)c1 the outcome was “inactive”.
In the case of CCC(C)SSC(C)CC (stereo not given), the outcome is reported as “inactive”.
With CC1(C)CC(N)CC(C)(C)N1 the outcome was “inactive”.

Assay: qHTS assay to identify small molecule agonists of the peroxisome proliferator-activated receptor delta (PPARd) signaling pathway - cell viability counter screen (AID 743211); further: nearly all actives have a fitted effect of over 55% in size
Conditions: PPARd-bla HEK293H viability, CellTiter-Glo luminescence, 17 h; series mostly up to 62.6 µM
Procedure, shortened: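 PPARd-bla HEK293H cells (3000/well) were pre-incubated 5 h at 37 C, then exposed to compound for 17 h at 37 C. After 2 h with LiveBLAzer substrate, CellTiter-Glo was added to the same wells; luminescence read after 30 min at room temperature.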
With Cc1ccc(OC(=O)CC(C)C)cc1 the outcome was “inactive”.
In the case of CCO/C=C1\N=C(c2ccccc2)OC1=O, the outcome is reported as “inactive”.
For CCCCCCCCCCCCCCCCN(C)C, the activity change, negative = cytotoxicity was 1.19% [at 5.95 µM] (inactive).
In the case of CC[C@@]1(c2ccccc2)NC(=O)N(C)C1=O, the outcome is reported as “inactive”.
For O=C(O)P(=O)(O)O, the outcome was “inactive”.
In the case of CC1(C)S[C@@H]2[C@H](NC(=O)Cc3ccccc3)C(=O)N2[C@H]1C(=O)O (tested in a mixture with another compound), the outcome is reported as “inactive”.
With CC(CC(=O)Cl)CC(C)(C)C (stereo not given) the outcome was “inactive”.
With Cc1ccc(S(=O)(=O)NC(=O)NN2CC3CCCC3C2)cc1 (stereo not given) the outcome was “inactive”.
With Cc1ccc2cccnc2c1 the outcome was “inactive”.
In the case of CCCC(=O)CC, the outcome is reported as “inactive”.
For CN(C)CCCN(C)C, the activity change, negative = cytotoxicity was -3.03% [at 5.95 µM] (inactive).
For O=Cc1ccc(C(=O)O)cc1, the outcome was “inactive”.
For c1cc2ccc3ccc4ccc5cccc6c(c1)c2c3c4c56, the activity change, negative = cytotoxicity was -28.1% [at 2.7 µM] (inactive).
For CC1(C)C(=O)C(C)(C)C1=O, the outcome was “inactive”.
With C=C(C)C(=O)OCCCC the outcome was “inactive”.
For CCCCN1C(=O)c2ccccc2C1=O, the outcome was “inactive”.
In the case of C[C@@H]1CC[C@@]2(OC1)O[C@H]1C[C@H]3[C@@H]4CC[C@H]5C[C@@H](O)CC[C@]5(C)[C@H]4CC(=O)[C@]3(C)[C@H]1[C@@H]2C, the activity change, negative = cytotoxicity is reported as 5.8% [at 5.95 µM] (inactive).
With CCOCCOCCOC(C)=O the outcome was “inactive”.
In the case of CC(O)CCCCn1c(=O)c2c(ncn2C)n(C)c1=O (stereo not given), the outcome is reported as “inactive”.
In the case of CCOC(=O)CC, the outcome is reported as “inactive”.
With c1coc(Cn2cccc2)c1 the outcome was “inactive”.
In the case of C=COCCCCO, the outcome is reported as “inactive”.
In the case of CC/C=C\CCCCCCCCCCOC(C)=O, the outcome is reported as “inactive”.
In the case of CCCCCCCCS(=O)(=O)O, the outcome is reported as “inactive”.
For CN1C(CCl)Nc2cc(Cl)c(S(N)(=O)=O)cc2S1(=O)=O (stereo not given), the outcome was “inactive”.
With CC(=O)SCC(CC(=O)c1ccc(C)cc1)C(=O)O (stereo not given) the outcome was “inactive”.
For CN(C)c1ccncc1, the outcome was “inactive”.
With O=S(=O)(O)CC(O)CCl (stereo not given) the outcome was “inactive”.
For N[C@H]1C(O)O[C@H](CO)[C@@H](O)[C@@H]1O (stereo not given in full), the outcome was “inactive”.
For C=CCN1CCc2nc(N)sc2CC1, the outcome was “inactive”.
For Cc1ccc(O)c([N+](=O)[O-])c1, the outcome was “inactive”.
With OCCC(F)(F)C(F)(F)C(F)(F)C(F)(F)C(F)(F)C(F)(F)F the outcome was “inactive”.
In the case of CNCCc1ccccn1, the outcome is reported as “inactive”.
In the case of Cc1ccccc1OCC(=O)O, the outcome is reported as “inactive”.
For CCOc1ccccc1OCCN[C@H](C)Cc1ccc(OC)c(S(N)(=O)=O)c1, the outcome was “inactive”.
In the case of CCC(C)SSC(C)CC (stereo not given), the outcome is reported as “inactive”.
With CC1(C)CC(N)CC(C)(C)N1 the outcome was “inactive”.
